Assay outcomes as filed in PubChem.
Most compounds without a hit are left out; they make up all but 19% or so of the library.
TDP1 cell noCPT – qHTS for Inhibitors of human tyrosyl-DNA phosphodiesterase 1 (TDP1): qHTS in cells in absence of CPT. AID 686978, 2013. 15% of 420,000 active. DT40 Tdp1-/- hTDP1 cells, no CPT, ATP luminescence, 48 h. Potency, µM (titrated, usually from 46.2 µM), without a hit: at the top dose activity change, negative = growth inhibition, actives largely listed as inhibitors; further: potency means the concentration at half of the fitted maximal effect; on the % scale 0 is the no-effect control and ±100 the full control effect; nearly all actives have a fitted effect of over 55% in size
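DT40 Tdp1-/-;hTDP1 cells, no CPT (DMSO vehicle only), 400 cells/well; compounds pin-transferred; ≥48 hr, 37 °C; CellTiter-Glo 30 min RT dark, luminescence read.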
ASM inhibitor – blocks human secretory acid sphingomyelinase; AID 504937; 0.006% of 340,000 active; placental ASM, HMU-PC fluorogenic substrate, 60 min; Potency, µM (highest dose often 57.5 µM), inactives show at the top dose activity change, negative = inhibition, usual class: inhibitors; P17405; further: potency means the concentration at half of the fitted maximal effect
Target sequence (P17405 47-631 limits assumed): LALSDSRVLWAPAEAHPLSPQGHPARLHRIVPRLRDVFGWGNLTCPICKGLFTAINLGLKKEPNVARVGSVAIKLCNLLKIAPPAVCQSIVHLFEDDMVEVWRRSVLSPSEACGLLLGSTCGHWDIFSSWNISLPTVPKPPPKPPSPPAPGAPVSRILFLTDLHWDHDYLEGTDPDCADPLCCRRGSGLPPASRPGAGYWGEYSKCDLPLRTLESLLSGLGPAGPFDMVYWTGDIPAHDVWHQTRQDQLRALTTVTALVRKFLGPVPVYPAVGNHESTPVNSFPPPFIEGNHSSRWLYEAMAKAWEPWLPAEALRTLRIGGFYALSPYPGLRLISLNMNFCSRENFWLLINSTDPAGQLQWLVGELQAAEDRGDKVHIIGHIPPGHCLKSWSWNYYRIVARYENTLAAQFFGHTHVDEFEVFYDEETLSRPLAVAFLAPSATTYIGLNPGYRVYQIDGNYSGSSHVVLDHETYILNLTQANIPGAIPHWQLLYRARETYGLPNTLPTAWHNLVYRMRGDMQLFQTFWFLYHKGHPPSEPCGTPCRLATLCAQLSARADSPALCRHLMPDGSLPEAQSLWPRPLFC
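Fluorogenic HMU-PC substrate (9 uM final) is turned over by placental ASM in 60 min at 37 C after a 10 min compound preincubation. Reaction ended by alkaline stop (pH 10), with fluorescence read at 386/447 nm.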
TGFb inhibitor – TGF-b pathway inhibition | HepG2 CAGA-GFP TGF-b/SMAD3 reporter, GFP fluorescence, 18 h; TGF-beta stimulated, 500 pg/mL final | Potency, µM (series often up to 46.1 µM), for inactives: at the highest dose activity, negative = inhibition, hits mostly inhibitors | 1.2% of 410,000 active | AID 588855; further: potency means the concentration at half of the fitted maximal effect; on the % scale 0 is the no-effect control and ±100 the full control effect; nearly all actives have a fitted effect of over 65% in size
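HEPG2 CAGA-GFP cells (1000/well, DMEM with 1% FBS) were pre-incubated 2 h at 37 degrees C, given compound by pin tool, then stimulated with TGF-beta at 500 pg/mL final for 18 h before per-cell GFP fluorescence imaging.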
DT40 TDP1 CPT – growth inhibition of DT40 Tdp1-/-;hTDP1 cells with camptothecin (screen for TDP1 inhibitors); 12% of 420,000 active; Potency, µM (highest dose often 46.2 µM), for the others: at the highest dose activity change, negative = growth inhibition, usual class: inhibitors; chicken DT40 Tdp1-/-;hTDP1 cells + 20 nM CPT, ATP luminescence, 48 h; further: potency means the concentration at half of the fitted maximal effect; on the % scale 0 is the no-effect control and ±100 the full control effect; nearly all actives have a fitted effect of over 55% in size
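Chicken DT40 Tdp1-/- cells complemented with human TDP1, 400 cells/well, exposed to compounds plus 20 nM camptothecin for at least 48 h at 37 C; viability read as ATP content by CellTiter-Glo luminescence.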
HepG2 tox – HepG2 cytotoxicity, counter-screen for TGF-b inhibitors | Potency, µM (series often up to 46.1 µM), inactives show at the top dose activity change, negative = cytotoxicity, most hits filed as cytotoxic | 0.76% of 410,000 active | HepG2 CAGA-GFP viability, ATP luminescence, 18 h; further: potency means the concentration at half of the fitted maximal effect
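CellTiter-Glo luminescence gave cytotoxicity after 18 hours at 37 degrees C. The cells were HepG2 CAGA-GFP in 1% FBS DMEM, stimulated with 500 pg/mL TGF-beta after compound addition. %Activity was normalised to no-cell wells (complete cell-killing) and DMSO (no toxicity), and curves were fitted and classified.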
IL-1B inflam inh – inhibitors of inflammasome signaling (IL-1 beta secretion) | 4.7% of 360,000 active | THP-1 LPS/ATP IL-1B secretion, AlphaLISA, 16 h; active compounds read low | activity change, % at 57.5 µM; in the data active means activity change below about -50%; inconclusive means mostly about -30% to -49%; further: on the % scale 0 is the no-effect control and ±100 the full control effect
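Secreted IL-1B measured by AlphaLISA bead assay after 16 h compound exposure of THP-1 cells; compounds (final up to 57.5 uM) added 1 h before LPS (250 ng/mL) and ATP (1.25 mM) stimulation; lower signal means less secretion.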
An asterisk follows results filed as active; i = inactive; ? = inconclusive; . = not tested or not shown; [ ] = dose if it differs, or a comment. Unless noted, the call rests on the fitted dose curve; in most records, active means well fitted curve in the direction sought with a large enough effect; inconclusive means small, poorly fitted or top-dose-only effect, or another doubt; inactive means no such curve, though single readings can be large; an effect the other way counts as inactive or inconclusive.

SMILES	TDP1 cell noCPT	ASM inhibitor	TGFb inhibitor	DT40 TDP1 CPT	HepG2 tox	IL-1B inflam inh
OC1(C#Cc2c(-c3ccsc3)oc3ccc(N4CCOCC4)cc23)CCCCC1	?	42%	?	?	-21%	0
O=C(Nc1ccc(OC(F)(F)F)cc1)C1CC(=O)N(Cc2ccco2)C1 (stereo not given)	-3%	3%	-6%	-1%	-8%	-2
CCOc1ccc(CCNC(=O)c2ccc(C)c(-n3cnc4cccnc43)c2)cc1	?	.	?	?	3%	.
Cc1ccccc1C(=O)Oc1cc(-c2ccc3c(c2)OCO3)cc(=O)c2c(C)oc(C)c12	?	.	92%	?	-15%	.
Cc1ccc(-c2cc(C(=O)N/N=C/c3c(C)nn(C)c3C)c3ccccc3n2)cc1C	10µM*	-10%	?	12µM*	-96%	-51*
CC(C)c1ccc2c(c1)C1(NN=C(c3ccccc3)S1)C(=O)N2 (stereo not given)	6.5µM*	-20%	?	3.7µM*	-91%	-13
CNC(=O)c1ccc2c(c1)N=C(C)c1cc(C)ccc1S2	4.6µM*	.	?	3.7µM*	-13%	.
COc1ccccc1CN(C)CC(=O)Nc1ccccc1-c1ccccc1	23µM*	2%	0%	?	2%	-82*
CCCn1c(SCc2nc(-c3cccs3)no2)nnc1-c1ccncc1	?	-2%	15%	-26%	-21%	-1
CC(C)(C)c1ccc(C(=O)Nc2ccc(S(N)(=O)=O)cc2)cc1	?	-5%	?	?	-46%	-76*
CCCS(=O)(=O)NCc1ccc2c(c1)cc(C)n2C	-24%	-5%	6%	-24%	-4%	-69*
Cc1nc2c3ccccc3nc(NNC(=O)CCC(=O)N3CCN(c4cccc(C(F)(F)F)c4)CC3)n2n1	23µM*	.	?	21µM*	-23%	.
CN1CC2=Cc3ccccc3OC23Oc2ccccc2C=C3C1	?	2%	?	?	-86%	-117*
COc1ccc(/C=N/NC(=O)CN(C)C(=O)OCc2ccccc2)cc1OC	-1%	-1%	7%	0%	-6%	4
COc1ccc(NC(=O)CN2CCC(C(=O)c3ccc(F)cc3)CC2)c(OC)c1	21µM*	0%	-25%	?	-8%	45
COC(=O)C1C2CCCCC1C(=O)O2 (stereo not given)	?	-3%	?	-17%	2%	0
CC(=O)Nc1ccc(NC(=O)C(C)OC(=O)CCc2c[nH]c3ccccc23)cc1 (stereo not given)	-28%	-3%	?	?	-7%	14
CCC1(c2ccccc2)CN(C)C1=O (stereo not given)	-13%	.	16%	3%	-9%	-9
O=C(NCCc1ccc2c(c1)OCCO2)c1ccccn1	?	2%	-10%	?	-14%	-10
CC1CCN(S(=O)(=O)c2cc(C(=O)NCc3ccc(N(C)C)cc3)n(C)c2)CC1	?	.	-1%	?	-5%	.
Cc1ccc(CCNC(=O)c2ccc3c(c2)N(Cc2ccccc2)C(=O)c2ccccc2S3=O)cc1 (stereo not given)	15µM*	.	6%	16µM*	-35%	.
CCOc1ccc(C2C=C(c3ccc(F)cc3)Nc3ncnn32)cc1 (stereo not given)	?	72%	13%	-21%	-8%	-13
COc1ccc(-n2ncc(C(=O)NCc3ccc4c(c3)OCO4)c2C2CCN(C(=O)OC(C)(C)C)CC2)cc1	?	.	?	16µM*	-14%	.
O=C(NCC(c1ccco1)S(=O)(=O)c1ccc(Cl)cc1)c1ccccc1F (stereo not given)	16µM*	.	-17%	?	-1%	.
C[C@H](CO)N1C[C@H](C)[C@@H](CN(C)Cc2cccnc2)Oc2cc(-c3cccnc3)ccc2S1(=O)=O	-28%	.	-1%	-20%	-40%	-21
SMILES	TDP1 cell noCPT	ASM inhibitor	TGFb inhibitor	DT40 TDP1 CPT	HepG2 tox	IL-1B inflam inh
CCCS(=O)(=O)c1c(S(=O)(=O)CCC)c2c(N)cccn2c1C(=O)c1ccc(Br)cc1	?	-13%	-4%	16µM*	-48%	-17
Cc1ccc(C)c(NC(=O)CSc2ncc3c(n2)-c2ccc(Cl)cc2N(C)S3(=O)=O)c1	18µM*	.	15%	?	-6%	.
COc1ccc(/C(C)=N/OCC(=O)N2CC3(C)CC2CC(C)(C)C3)cc1 (stereo not given)	?	-4%	-23%	?	-37%	-78*
CCOC(=O)c1ccc(NC(=O)c2cn3c4c(ccc(Cl)c4c2=O)OC(C)C3)cc1 (stereo not given)	2%	.	2%	-9%	3%	.
COc1ccc(OCCSc2nc3ccccc3c(=O)[nH]2)cc1	?	-4%	4%	?	-13%	-2
COCCNC(=O)/C(C#N)=C/c1cc(C)n(C2CCCCC2)c1C	16µM*	14%	-13%	?	-16%	-15
CN(CC(=O)Nc1ccccc1C(=O)NC1CC1)Cc1ccc(Cl)s1	?	7%	1%	?	-2%	-6
CN(Cc1ccccc1)C(=O)c1cc2ccccc2o1	-16%	0%	-1%	3%	-20%	0
CSc1nc(Oc2ccc3ccccc3c2)c2ccccc2n1	?	-19%	-16%	?	-6%	30
Cc1cccc(C)c1NC(=O)C(c1ccccc1)N1CCC(Cc2ccccc2)CC1 (stereo not given)	9.2µM*	.	-27%	9.2µM*	-15%	28
Cc1ccc(S(=O)(=O)CC(CN2CCCCC2)N2CCCCC2)cc1 (stereo not given)	13µM*	-3%	16µM*	?	-93%	-98*
O=C(OC1CCc2ccccc2C1=O)c1ccccc1O (stereo not given)	16µM*	-7%	10%	23µM*	6%	10
CC(=O)c1cc2c(cc1NC(=O)CCn1cnnn1)OCO2	-16%	34%	-4%	11%	-16%	8
COC(=O)C[C@H]1C[C@H]2c3cc(NC(=O)Nc4ccc(C(F)(F)F)cc4)ccc3O[C@H]2[C@@H](CO)O1	26µM*	.	4%	?	-40%	-4
CC(C)Cc1ccc(C(C)C(=O)Nc2cccnc2)cc1 (stereo not given)	3.7µM*	2%	-15%	2.3µM*	-29%	46
Cc1ccc(Nc2nc(NCCCN3CCOCC3)nc(N)c2[N+](=O)[O-])cc1	-11%	6%	10%	-7%	-69%	?
C/C(Cl)=C\Cn1c(O)c(N=NC(N)=S)c2ccccc21	3.7µM*	-24%	?	4.1µM*	-29%	-5
O=C(O)CSc1nc(C(F)(F)F)cc(=O)n1-c1ccccc1	-13%	2%	?	2%	5%	-5
